The source made the active and inactive calls. Unless noted, no rule for the calls is given here.
Assays:
[1] = compounds binding Alexa647 anti-His antibody – biochemical, small-molecule microarray, 635 nm fluorescence, artefact control for SMM control protein annotation, primary screen (AID 1128); settings: higher = more signal;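 also: score merges feature fluorescence with signal-to-noise for each printed compound spot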
[2] = tested on: Human papillomavirus type 1a E7 protein (residues 1-88); experiment: HPV1a E7 small-molecule binders, primary screen, biochemical, small-molecule microarray, residues 1-88, 635 nm (AID 1129); settings: small-molecule microarray binding, fluorescence 635 nm; higher = more signal
[3] = target: Focal adhesion kinase 1 (Homo sapiens) (UniProt Q05397); experiment: PTK2 protein binding on printed compound slides – biochemical, small-molecule microarray, 635/667 nm fluorescence, BSA, DTT, primary screen (AID 1130); settings: 635 nm fluorescence, higher = more signal;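 also: composite of spot emission at 667 nm and signal to noise over triplicate slides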
[4] = tested on: Fibrinogen (Alexa647-labelled); experiment: Alexa647-fibrinogen binding to printed small molecules – biochemical, small-molecule microarray, 635/667 nm fluorescence, artefact control for SMM control-protein annotation, profiling panel (AID 1131); settings: fibrinogen-A647 binding fluorescence, higher = more signal;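 also: z-score merges 667 nm fluorescence with per-spot signal-to-noise over triplicate slides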
[5] = target: Follistatin (Homo sapiens) (UniProt P19883); experiment: FST protein binding to printed compounds – biochemical, small-molecule microarray, 635/667 nm fluorescence, primary screen (AID 1132); settings: 635 nm fluorescence, higher = more signal
[6] = target: Fibroblast growth factor 2 (Homo sapiens) (UniProt P09038); experiment: basic fibroblast growth factor binding to printed compounds – biochemical, small-molecule microarray, 635/667 nm fluorescence, primary screen (AID 1133); settings: FGF2, fluorescence 635/667, higher = more signal
[7] = JC-1 mitochondrial potential readout, lung cancer cells – cell-based, A549, JC-1 fluorescence, basal, 24 h, 100 nL, profiling panel (AID 1138); settings: higher = more signal;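 also: A549 lung adenocarcinoma cells under basal conditions with no added stimulus; test concentration not given here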
Lefty1 = Lefty1 protein binding to printed compounds – biochemical, small-molecule microarray, 635/667 nm fluorescence, primary screen (AID 1139); settings: fluorescence 635/667, higher = more signal
[8] = tested on: wheat germ agglutinin (Triticum aestivum), Alexa647-labelled; experiment: Alexa647-WGA lectin binding to printed small molecules – biochemical, small-molecule microarray, 635/667 nm fluorescence, artefact control for SMM control-protein annotation, profiling panel (AID 1140); settings: WGA-A647 binding, 635 nm fluorescence, higher = more signal;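 also: score merges 667 nm feature emission with signal to noise over triplicate slides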
[9] = target: Luciferin 4-monooxygenase (Photinus pyralis) (UniProt P08659); experiment: inhibition of purified Photinus pyralis luciferase – biochemical, luminescence, purified enzyme, 2006 set, primary screen (AID 1141); settings: purified firefly luciferase, SteadyGlo luminescence, 30 min; higher = more signal, called active from +8 up or from −8 down;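 also: cell-free assay with purified firefly luciferase at 100 ng per well in PBS; test concentration not given here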
[10] = tested on: Wnt5a (protein binding on small-molecule microarray); experiment: small molecules binding Wnt5a protein – biophysical, small-molecule microarray, 635/667 nm fluorescence, primary screen (AID 1142); settings: 635 nm fluorescence, higher = more signal;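 also: fluorescence read at 667 nm with signal to noise per printed feature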
[11] = ATP-based viability of Huh7 replicon cells – cell-based, CellTiter-Glo luminescence, basal, 48 h, cytotoxicity control for HCV replication inhibitor project, primary screen (AID 1143); settings: higher = more signal, called active from +8 up or from −8 down;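 also: Huh7 hepatoma cells carrying a hepatitis C replication reporter with no stimulus; test concentration not given here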
[12] = Pseudomonas biofilm growth suppression – PAO1 strain, BacTiter-Glo luminescence, LB-PBS, primary screen (AID 1144); settings: P. aeruginosa PAO1 biofilm, 12 h, higher = more signal
[13] = basal CRE-LacZ reporter activity in PC12 – cell-based, unstimulated, primary screen (AID 1145); settings: no forskolin, luminescence, 4.5 h, higher = more signal, called active from +8 up or from −8 down
[14] = forskolin-driven CRE-LacZ activity in PC12 – cell-based, CRE-LacZ reporter, forskolin-stimulated, primary screen (AID 1146); settings: luminescence, 4.5 h, higher = more signal, called active from +8 up or from −8 down;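 also: PC12 cells with 6xCRE LacZ reporter stimulated by forskolin 10 µM; beta-galactosidase reporter signal reflecting CREB driven transcription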
[15] = target: Streptavidin (Streptomyces avidinii) (UniProt P22629); experiment: compounds binding control protein streptavidin – biophysical, small-molecule microarray, 635/667 nm fluorescence, artefact control for SMM compound annotation, primary screen (AID 1147); settings: higher = more signal;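 also: signal reflects streptavidin binding to arrayed compounds as a control protein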
[16] = probe aInhba binding on compound microarray – biochemical, small-molecule microarray, 635/667 nm fluorescence, primary screen (AID 1148); settings: higher = more signal;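 also: score merges 667nm spot fluorescence with signal-to-noise for antibody binding to printed compounds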
Torsin-1A (Homo sapiens) [17] = target: Torsin-1A (Homo sapiens) (UniProt O14656); experiment: TOR1A wild-type binding on microarray – cell lysate, small-molecule microarray, lysate, 635/667 nm, primary screen (AID 1149); settings: COS7 hTOR1A-WT lysate, 635 nm fluorescence, higher = more signal
Torsin-1A (Homo sapiens) [18] = target: Torsin-1A (Homo sapiens) (UniProt O14656); experiment: torsin A mutant lysate binding on microarrays – cell lysate, small-molecule microarray, COS7 lysate, 635/667 nm fluorescence, primary screen (AID 1150); settings: COS7 hTOR1A mutant lysate, 635 nm fluorescence, higher = more signal;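 also: score pools 667 nm emission and signal to noise measuring lysate protein binding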
[19] = tested on: Sonic hedgehog protein (Shh); experiment: Sonic hedgehog microarray binding compounds – biochemical, small-molecule microarray, 635/667 nm fluorescence, primary screen (AID 1151); settings: 635 nm fluorescence, higher = more signal;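 also: Shh protein binding to compounds spotted on small-molecule microarray slides; score combines spot fluorescence intensity with signal-to-noise across triplicate slides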

Chain of Torsin-1A (Homo sapiens) (O14656 whole entry, looked up): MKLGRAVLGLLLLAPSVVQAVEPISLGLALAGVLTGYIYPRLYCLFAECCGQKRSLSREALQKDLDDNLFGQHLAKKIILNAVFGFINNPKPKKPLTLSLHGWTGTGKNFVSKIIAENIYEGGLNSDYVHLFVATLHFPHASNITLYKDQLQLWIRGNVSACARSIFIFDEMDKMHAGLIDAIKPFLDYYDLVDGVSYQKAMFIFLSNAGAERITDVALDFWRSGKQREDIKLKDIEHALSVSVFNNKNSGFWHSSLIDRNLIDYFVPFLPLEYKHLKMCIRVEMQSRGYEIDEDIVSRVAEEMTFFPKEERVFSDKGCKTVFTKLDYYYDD
Chain of Follistatin (Homo sapiens) (P19883 whole entry, looked up): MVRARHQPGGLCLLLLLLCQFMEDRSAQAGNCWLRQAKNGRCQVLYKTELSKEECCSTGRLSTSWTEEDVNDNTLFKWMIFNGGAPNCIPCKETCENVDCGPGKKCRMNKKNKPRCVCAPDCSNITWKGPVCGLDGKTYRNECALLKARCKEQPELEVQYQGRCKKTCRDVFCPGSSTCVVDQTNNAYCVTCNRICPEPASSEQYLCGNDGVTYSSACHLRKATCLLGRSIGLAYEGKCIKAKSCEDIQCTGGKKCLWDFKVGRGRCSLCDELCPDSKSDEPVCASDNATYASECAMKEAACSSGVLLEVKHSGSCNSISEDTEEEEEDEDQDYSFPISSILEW
Chain of Focal adhesion kinase 1 (Homo sapiens) (Q05397 whole entry, looked up): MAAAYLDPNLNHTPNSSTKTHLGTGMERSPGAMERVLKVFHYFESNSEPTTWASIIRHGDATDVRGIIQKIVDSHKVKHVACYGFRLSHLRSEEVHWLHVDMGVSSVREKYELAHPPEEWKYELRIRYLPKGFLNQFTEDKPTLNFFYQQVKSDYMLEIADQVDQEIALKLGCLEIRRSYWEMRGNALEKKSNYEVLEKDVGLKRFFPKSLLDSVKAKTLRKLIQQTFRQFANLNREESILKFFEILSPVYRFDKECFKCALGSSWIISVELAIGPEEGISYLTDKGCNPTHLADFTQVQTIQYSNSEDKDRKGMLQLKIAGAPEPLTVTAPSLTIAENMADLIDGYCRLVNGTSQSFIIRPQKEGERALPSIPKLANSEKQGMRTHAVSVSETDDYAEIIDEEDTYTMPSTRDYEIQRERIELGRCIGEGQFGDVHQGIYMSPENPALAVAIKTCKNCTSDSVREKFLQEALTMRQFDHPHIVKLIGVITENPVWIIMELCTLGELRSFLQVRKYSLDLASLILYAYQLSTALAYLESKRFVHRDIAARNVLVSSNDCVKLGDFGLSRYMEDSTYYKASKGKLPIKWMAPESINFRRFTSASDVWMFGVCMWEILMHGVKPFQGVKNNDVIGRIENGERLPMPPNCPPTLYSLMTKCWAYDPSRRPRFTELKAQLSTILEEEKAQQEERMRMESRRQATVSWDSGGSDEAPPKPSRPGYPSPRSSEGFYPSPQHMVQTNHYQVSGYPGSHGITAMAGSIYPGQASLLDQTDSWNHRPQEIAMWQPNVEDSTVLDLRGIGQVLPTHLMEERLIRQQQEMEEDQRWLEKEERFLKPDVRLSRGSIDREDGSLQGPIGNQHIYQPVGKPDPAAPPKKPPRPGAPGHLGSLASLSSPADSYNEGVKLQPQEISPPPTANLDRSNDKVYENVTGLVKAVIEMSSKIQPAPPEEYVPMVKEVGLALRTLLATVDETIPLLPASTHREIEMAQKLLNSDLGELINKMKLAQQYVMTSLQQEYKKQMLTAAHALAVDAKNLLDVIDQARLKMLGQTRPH
Chain of Streptavidin (Streptomyces avidinii) (P22629 whole entry, looked up): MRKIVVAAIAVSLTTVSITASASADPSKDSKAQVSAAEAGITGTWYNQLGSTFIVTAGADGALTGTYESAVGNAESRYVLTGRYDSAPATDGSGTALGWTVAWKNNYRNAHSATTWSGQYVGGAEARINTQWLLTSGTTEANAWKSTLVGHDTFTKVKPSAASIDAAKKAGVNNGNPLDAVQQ
Chain of Luciferin 4-monooxygenase (Photinus pyralis) (P08659 whole entry, looked up): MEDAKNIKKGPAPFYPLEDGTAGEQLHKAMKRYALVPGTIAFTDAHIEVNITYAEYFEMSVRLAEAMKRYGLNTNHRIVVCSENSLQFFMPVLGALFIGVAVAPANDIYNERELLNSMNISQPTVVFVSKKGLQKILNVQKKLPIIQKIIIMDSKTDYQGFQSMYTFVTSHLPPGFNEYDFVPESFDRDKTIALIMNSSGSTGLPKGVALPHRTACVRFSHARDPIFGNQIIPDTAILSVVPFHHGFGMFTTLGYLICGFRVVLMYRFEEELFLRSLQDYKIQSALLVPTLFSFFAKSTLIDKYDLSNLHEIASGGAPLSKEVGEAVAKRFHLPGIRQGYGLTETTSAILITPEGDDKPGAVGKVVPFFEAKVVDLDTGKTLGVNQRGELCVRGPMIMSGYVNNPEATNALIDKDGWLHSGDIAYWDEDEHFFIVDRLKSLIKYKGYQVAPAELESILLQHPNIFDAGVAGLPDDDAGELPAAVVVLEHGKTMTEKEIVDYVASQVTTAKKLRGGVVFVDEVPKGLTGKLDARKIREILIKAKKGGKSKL
Chain of Fibroblast growth factor 2 (Homo sapiens) (P09038 whole entry, looked up): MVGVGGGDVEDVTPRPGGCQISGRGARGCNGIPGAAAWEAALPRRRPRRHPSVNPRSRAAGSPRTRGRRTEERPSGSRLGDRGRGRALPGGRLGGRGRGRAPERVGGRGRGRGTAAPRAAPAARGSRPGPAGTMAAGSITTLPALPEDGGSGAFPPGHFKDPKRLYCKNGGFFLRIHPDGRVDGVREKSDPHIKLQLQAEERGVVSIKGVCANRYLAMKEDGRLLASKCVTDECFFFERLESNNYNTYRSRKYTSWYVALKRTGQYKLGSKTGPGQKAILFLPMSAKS

| Structure (SMILES) | composite z-score [1] | composite z-score [2] | composite z-score [3] | composite z-score [4] | composite z-score [5] | composite z-score [6] | z-score [7] | composite z-score (Lefty1) | composite z-score [8] | z-score [9] | composite z-score [10] | z-score [11] | z-score [12] | z-score [13] | z-score [14] | composite z-score [15] | composite z-score [16] | composite z-score (Torsin-1A (Homo sapiens) [17]) | composite z-score (Torsin-1A (Homo sapiens) [18]) | composite z-score [19] |
| --- | --- | --- | --- | --- | --- | --- | --- | --- | --- | --- | --- | --- | --- | --- | --- | --- | --- | --- | --- | --- |
| N[C@@H](Cc1ccccc1)Cn1cc(C2(O)CCCCC2)nn1 | 0.124 | 0.062 | 0.0655 | 0.556 | 0.0725 | -0.445 | 0.375 | 0.333 | 0.128 | -0.377 (inactive) | -0.0937 | 0.08 (inactive) | 0.683 (inactive) | -0.244 (inactive) | 0.766 (inactive) | 0.984 | -0.0494 | 0.0636 | -0.0257 | -0.219 |
| CN(C)CCCC[C@@H]1NC(=O)[C@@H]2C[C@H](C(=O)NCc3ccc(F)cc3)[C@H](c3ccc(O)cc3)N2C1=O | 0.0971 | 0.0709 | -0.103 | 0.348 | 1.45 | 1.91 | 0.0539 | 0.748 | -0.0665 | 0.144 (inactive) | 0.939 | 0.0109 (inactive) | -0.886 (inactive) | 0.557 (inactive) | -0.636 (inactive) | -0.574 | 0.305 | 0.704 | 0.249 | 2.28 |
| CC(C)C(=C=CC[C@@H](O)c1ccccc1OCCO)C[C@@H](O)c1cc(Cl)cc(Cl)c1O | 1.46 | 1.23 | -0.14 | 0.88 | 1.38 | 0.964 | -1.35 | 1.58 | 0.54 | -1 (inactive) | 0.532 | -3.43 (inactive) | 0.519 (inactive) | 3.25 (inactive) | 0.266 (inactive) | 1.05 | 0.0622 | 1.44 | 0.86 | 2.11 |
| COc1ccc(C(O)C2C=CC3C(=O)N(C)C(=O)C3N2Nc2ccc([N+](=O)[O-])cc2[N+](=O)[O-])cc1OCc1ccccc1 (stereo not given) | 1.05 | 1.19 | 0.368 | 0.545 | 0.699 | -0.0627 | 0.552 | 0.0695 | 1.15 | 0.0945 (inactive) | 0.477 | 0.351 (inactive) | 0.967 (inactive) | 0.243 (inactive) | 0.706 (inactive) | 0.171 | 0.566 | 0.255 | 0.387 | -0.105 |
| CC(C)CNC(=O)[C@@H]1c2ccccc2C(=O)N(Cc2ccccc2Cl)[C@H]1c1ccc(CO)cc1 | 1.48 | 0.844 | 0.401 | -1.73 | -0.158 | 0.223 | 0.572 | -0.785 | -0.215 | 0.686 (inactive) | -0.0721 | -0.121 (inactive) | -0.431 (inactive) | -0.179 (inactive) | -0.867 (inactive) | -0.222 | -0.204 | 0.0521 | 0.13 | 0.145 |
| CN1C(=O)C2C(C1=O)C1C=C(c3ccc(CO)cc3)C2C(c2cccs2)N1C (stereo not given) | 0.495 | 0.157 | 0.0955 | 0.783 | -0.0613 | -0.25 | -0.0324 | -0.295 | 0.742 | -0.836 (inactive) | -0.192 | -1.04 (inactive) | 2.04 (inactive) | 1.98 (inactive) | -0.999 (inactive) | 1.56 | -0.0523 | 0.233 | 0.221 | 0.237 |
| C=CCC(OC(C)=O)[C@@H]1[C@@H](N(Cc2cc3ccccc3o2)C(=O)Cc2ccc(OC)cc2)c2cc(OCCCO)ccc2N1C(=O)Cc1ccc(OC)cc1 (stereo not given in full) | 0.69 | -0.406 | 0.517 | 0.712 | 0.726 | 0.171 | -0.411 | -0.0035 | 0.67 | 0.244 (inactive) | -0.0737 | -1.17 (inactive) | 0.0258 (inactive) | 0.469 (inactive) | -0.0385 (inactive) | -0.213 | 0.168 | 0.29 | 0.34 | 0.551 |
| COc1cccc(C[C@H]2C[C@@H](CO[Si](C(C)C)(C(C)C)C(C)C)N3C(=O)[C@@]4(C(C)=O)O[C@@]23[C@@H]2C(=O)N(C)C(=O)[C@@H]24)c1 | -0.265 | 0.681 | 0.0669 | 0.529 | 0.897 | 1.25 | 0.189 | 1.4 | 0.326 | 0.768 (inactive) | 0.0121 | -2.38 (inactive) | 0.333 (inactive) | 0.222 (inactive) | -0.065 (inactive) | 0.0285 | 0.2 | 0.241 | 0.0185 | 1.3 |
| CC(C)(C)OC(=O)CC[C@]1(C(N)=O)N=C(c2ccc(OCCCO)cc2)O[C@H]1c1ccccc1CN=[N+]=[N-] | 3.93 | 1.15 | 0.291 | 0.878 | 0.421 | 1.44 | 0.187 | -0.512 | 0.668 | -4.65 (inactive) | 0.602 | 0.268 (inactive) | 0.201 (inactive) | 1.04 (inactive) | -0.671 (inactive) | 2 | 0.355 | 1.57 | 1.1 | -0.336 |
| C=C(/C(=C/C[C@H](OC(=O)c1ccncc1)c1ccccc1OCCO)c1cc(C(=O)OC)ccc1OC)C(C)C | 0.32 | 1.08 | -0.145 | 0.314 | 1.07 | 1.39 | -0.032 | 0.67 | 0.351 | -0.538 (inactive) | 0.913 | -1.5 (inactive) | -0.439 (inactive) | 6.99 (inactive) | 0.644 (inactive) | -0.0945 | -0.0375 | 0.712 | 0.441 | 1.74 |

Source: PubChem BioAssay
